Compound activity deposited in PubChem by several laboratories.
Most compounds without a hit are left out; they make up all but 2.6% or so of the library.
PHOSPHO1 block: PubChem AID 1565 | Phosphoethanolamine/phosphocholine phosphatase (Homo sapiens), Q8TCT1 | recombinant PHOSPHO1, absorbance phosphatase assay | inhibition, % at 13.3 µM | actives 1.1% (n = 290,000); in the data active = inhibition above about 60%
eIF4H inh: human eIF4H binding inhibitors, primary screen, translation initiation inhibitor project, biochemical, uHTS, fluorescence polarization; Eukaryotic translation initiation factor 4H (Homo sapiens), Q15056; inhibition, % at 35 µM; eIF4H fluorescence polarization binding assay; actives 0.94% (n = 290,000);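 note: calls also rest on retests at 20 µM and on dose response follow-up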
PABP polyA inh: PABP poly(A) RNA binding inhibitors, primary screen, biochemical, fluorescence polarization, uHTS | Polyadenylate-binding protein 1 (Homo sapiens), P11940 | calls only at 35 µM | actives 1% (n = 290,000);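 note: calls also rest on retests at 20 µM and on dose response follow-up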
Target sequence (P11940 whole entry, looked up): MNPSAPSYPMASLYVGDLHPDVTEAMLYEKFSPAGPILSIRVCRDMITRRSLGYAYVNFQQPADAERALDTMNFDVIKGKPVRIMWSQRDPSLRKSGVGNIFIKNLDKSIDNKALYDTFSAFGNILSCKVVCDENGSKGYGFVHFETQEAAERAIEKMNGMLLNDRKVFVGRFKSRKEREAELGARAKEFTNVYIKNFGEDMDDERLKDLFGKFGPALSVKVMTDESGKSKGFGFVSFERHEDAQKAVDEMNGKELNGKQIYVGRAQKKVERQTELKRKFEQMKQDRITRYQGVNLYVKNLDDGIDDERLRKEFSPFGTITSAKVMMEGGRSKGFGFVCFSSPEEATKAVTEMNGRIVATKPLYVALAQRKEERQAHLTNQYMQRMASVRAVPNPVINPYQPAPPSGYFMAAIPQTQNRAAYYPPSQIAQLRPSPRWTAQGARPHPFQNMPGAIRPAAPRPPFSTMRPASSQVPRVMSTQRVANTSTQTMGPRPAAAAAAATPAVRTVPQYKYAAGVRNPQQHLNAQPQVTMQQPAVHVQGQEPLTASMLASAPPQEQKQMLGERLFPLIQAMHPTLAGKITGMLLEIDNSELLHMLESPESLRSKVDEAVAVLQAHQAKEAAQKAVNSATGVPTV
AI-2 QS modul: Vibrio harveyi AI-2 quorum sensing modulators, primary screen, JMH597 strain, luminescence/OD600 ratio | actives 0.4% (n = 300,000) | Vibrio harveyi JMH597 AI-2 luminescence/OD600 ratio, 9 h; active compounds read low; strain lacks LuxN and CqsS sensors; 0 = neutral-control median | activity change, % at 7.5 µM | AID 2094, 2009; in the data active = activity change below about -75%, passing the limit was not always enough; inconclusive = no clear call, values can overlap the other calls;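 note: luminescence divided by OD600 gain over 9 h not by final OD600 alone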
ABCB6 inh MLPCN: ABCB6 transporter inhibitors, primary screen, K562-ABCB6 cells, flow cytometry, MLPCN library; ATP-binding cassette sub-family B member 6 (Homo sapiens), Q9NP58; K562-ABCB6 porphyrin accumulation, 1 h; active compounds read low; fluorescence ratio to DMSO, % at 10 µM; actives 0.19% (n = 360,000); AID 602162, 2011;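 active = fluorescence ratio to DMSO below 75%, the collection mean minus 3 SD; inconclusive = too few cells collected in the well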;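 note: signal is porphyrin accumulated inside mitochondria; 100% equals median channel fluorescence of DMSO control wells; lower ratio means ABCB6 inhibition with less porphyrin fluorescence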
PABP1 MLLE inh: inhibitors of PABP1 MLLE–PAM2 peptide binding, primary screen, biochemical, fluorescence polarization, FITC-PAM2, GST-MLLE; Polyadenylate-binding protein 1 (Homo sapiens), P11940; inhibition, % at 20 µM; actives 0.36% (n = 360,000); AID 588489, 2011; in the data active = inhibition above about 35%, passing the limit was not always enough;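 note: plate controls were DMSO wells with GST-MLLE for no effect and wells lacking GST-MLLE protein for full effect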
An asterisk follows results filed as active; i = inactive; ? = inconclusive; nt = no result shown; + = active, no number. Unless noted, the rule behind the calls is not given here.

SMILES	PHOSPHO1 block	eIF4H inh	PABP polyA inh	AI-2 QS modul	ABCB6 inh MLPCN	PABP1 MLLE inh
O=C(Oc1ccc2c(=O)c(Oc3ccc4ccccc4c3)coc2c1)c1ccco1	-0.1	-10.0	i	-82.2*	95.0	5.3
c1ccc2c(c1)OCC(c1nnc3sc(-c4cnccn4)nn13)O2 (stereo not given)	58.0	26.3	i	-0.1	99.0	7.3
O=C(O)c1cccc(NC(=S)NC(=O)c2cccc(OCc3ccccc3)c2)c1	nt	-8.9	i	30.4	99.0	39.9*
CN(C)S(=O)(=O)c1ccc(C(=O)NCc2ccco2)cc1	11.7	4.0	i	21.3	87.0	11.0
S=c1nc(-c2ccco2)[nH][nH]1	97.6*	-4.9	i	37.6	97.0	25.4
COc1ccc(OC(F)(F)F)cc1CC1(C)C(=O)Nc2c(Cl)ccc(Cl)c21 (stereo not given)	nt	nt	nt	nt	96.0	0.9
Cc1c(C(O)CN2CCN(Cc3ccc4c(c3)OCO4)CC2)c2ccccc2n1C (stereo not given)	-20.8	82.4*	+	23.7	102.0	-3.7
COC(=O)c1ccccc1NC(=O)CSc1nc(O)c(-c2ccccc2)c(=O)[nH]1	24.9	16.0	i	5.8	101.0	1.5
CCCCc1c(O)c2ccccc2n(CCCC)c1=O	11.7	6.9	i	12.2	91.0	8.4
O=S(=O)(c1ccc(Br)cc1)N1CCN=C1SCc1cccc(F)c1	27.4	-8.8	i	8.5	95.0	3.0
O=C(COC(=O)Cc1ccc(F)cc1)NCc1ccco1	-29.1	92.8*	+	21.9	93.0	-12.3
CCOC(=O)Cn1c(=S)[nH]c2c(oc3ccc(Cl)cc32)c1=O	93.0*	-9.9	i	11.1	114.0	-61.7
COC(=O)C1=C(O)/C(=C\c2sccc2C)N=C1C	11.9	64.7*	+	11.0	97.0	1.4
N#Cc1cccc(NC(=O)CNC(=O)Cc2ccccc2)c1	23.2	7.0	i	23.3	97.0	3.5
CCN(CC)CCCNc1cc(C)c(C#N)c2nc3ccccc3n12	nt	nt	nt	nt	79.0	1.2
O=C(NCc1nnnn1-c1ccc(Cl)cc1)C(=O)c1c[nH]c2ccccc12	nt	nt	nt	nt	96.0	8.1
S=c1[nH]nc(CSc2nc3ccccc3s2)n1C1CCCCC1	96.2*	5.7	i	-3.7	107.0	0.4
CCOc1ccc(NC(=O)C2CCCN(S(=O)(=O)c3ccc4c(c3)C(C)(C)C(=O)N4C)C2)cc1 (stereo not given)	nt	nt	nt	nt	102.0	3.5
CC(C)n1c(N2CCN(S(=O)(=O)c3cccc([N+](=O)[O-])c3)CC2)nc2ccccc21	61.1*	-1.0	i	24.0	93.0	-9.6
CC(CN1CCCCCC1)C(=O)NN (stereo not given)	2.5	+	+	2.7	92.0	-12.8
OC(c1ccc(Cl)cc1)c1ncc(-c2ccccc2Cl)[nH]1 (stereo not given)	nt	nt	nt	nt	95.0	1.6
CCNC(=S)N=Nc1c(O)[nH]c2ccc([N+](=O)[O-])cc12	-23.0	14.9	i	7.2	82.0	44.6*
Cc1ccc(OCc2cc(C(=O)NC(C)Cc3cccnc3)no2)cc1C (stereo not given)	26.1	7.1	i	38.0	100.0	6.1
CCN1C=C(Cc2ccccc2C)C2=C(C1)C(c1ccccc1C)C(C#N)=C(N)O2 (stereo not given)	41.8	19.8	+	16.7	103.0	-5.1
CC(C)c1onc(C(=O)NC2CCCC2)c1[N+](=O)[O-]	-29.0	8.3*	+	8.4	104.0	15.7
SMILES	PHOSPHO1 block	eIF4H inh	PABP polyA inh	AI-2 QS modul	ABCB6 inh MLPCN	PABP1 MLLE inh
COCc1cc(=O)[nH]c(SCCS(=O)(=O)c2ccc(Cl)cc2Cl)n1	-67.1	-1.1	i	45.5	100.0	38.2*
CCN(Cc1ccccc1)c1cc2c(c3c1ccn3C)C1CCC2C1 (stereo not given)	nt	nt	nt	nt	95.0	8.7
COCCNc1nc(=S)[nH]c2cc(OC)c(OC)cc12	68.5*	-0.2	i	27.8	93.0	-98.4
OC(Cc1ccccc1Br)c1ncc(-c2ccc(Cl)cc2)[nH]1 (stereo not given)	nt	nt	nt	nt	95.0	0.1
CCOC(=O)C1(C)CCN1C(=O)c1ccccc1 (stereo not given)	nt	nt	nt	nt	102.0	-2.5
CC1(C(=O)Nc2ccc(F)c(Cl)c2)Cc2c(-c3ccc(C(N)=O)cc3)ccnc2O1 (stereo not given)	nt	nt	nt	nt	78.0	7.0
NNC(=O)c1oc2nc(-c3cccs3)cc(-c3ccco3)c2c1N	36.0	?	+	37.7	167.0	-52.4
O=C1NC(c2ccccc2)=N/C1=C/c1ccco1	10.4	92.0	i	43.5	96.0	-0.2
C/C=C(\C)CN1CCN(c2ccccc2F)CC1	5.5	0.6	i	15.9	99.0	18.4
O=C(NNC(=O)c1cc(-c2ccco2)nc2ccccc12)c1ccccc1	-77.7	24.0	i	12.6	97.0	11.9
O=C(COc1ccc2c3c(c(=O)oc2c1)CCC3)NCCCN1CCOCC1	61.6*	20.4	i	13.0	94.0	7.6
O=C(c1cccs1)N1CCCC(c2nc3c(nnn3Cc3c(Cl)cccc3Cl)c(=O)[nH]2)C1 (stereo not given)	40.3	-7.5	i	21.0	96.0	-11.8
O=[N+]([O-])c1ccc(Cl)c(-c2ccc(/C=N/c3c(-c4ccco4)nc4ccccn34)o2)c1	35.8	?	+	5.0	160.0	1.6
CC(=O)N1CCc2c(sc(NC(=O)c3ccc([N+](=O)[O-])o3)c2C#N)C1	20.0	3.9	i	4.9	118.0	26.8
N#Cc1nc(COc2ccccc2)oc1N1CCCCCC1	-4.4	10.9	i	4.0	103.0	2.2
Cc1ccc(C)c(N2CCN(C(=O)Cc3c(C(=O)O)[nH]c4ccc(Cl)cc34)CC2)c1	15.9	?	+	10.9	102.0	4.6
Nc1cccnc1Sc1ccc(Cl)cc1	37.9	-3.4	i	17.1	98.0	-3.5
Nc1c(C(=O)NCc2cccnc2)sc(=S)n1-c1ccccc1	95.5*	-4.0	i	2.6	93.0	32.6
NNc1nc2c(Cl)ccc(Cl)c2s1	1.5	61.8*	+	16.6	97.0	8.6
On1c2c(c3c4nonc4ccc31)CCCC2	17.3	77.1*	+	23.4	nt	nt
O=C(/C=C/[C@H]1O[C@@H](n2cnc3c(NC(=O)c4ccccc4)ncnc32)[C@H](O)[C@@H]1O)NCc1ccc2c(c1)OCO2	nt	nt	nt	nt	97.0	-9.0
Oc1ccccc1/C=C/c1noc(-c2ccccc2O)n1	20.6	3.1	+	30.9	97.0	12.1
COc1ccccc1OCC(=O)NCc1cccs1	7.6	-3.9	i	13.8	95.0	13.0
CCOC(=O)C1CCN(C(=O)c2ccc3c(c2)NC(=O)/C(=C\c2ccc(C)cc2)S3)CC1	70.0*	?	i	1.3	93.0	-2.8
